# Tests used:
# [1] = tested on: PRKD1
# [2] = tested on: PRKD2
# [3] = tested on: PRKX
# [4] = tested on: RAF1
# [5] = tested on: RET
# [6] = tested on: RIOK2
# [7] = tested on: RIOK3
# [8] = tested on: RIPK1
# [9] = tested on: ROCK2
# [10] = tested on: RPS6KA4(Kin.Dom.1-N-terminal)
# [11] = tested on: T1, RSK1(Kin.Dom.2-C-terminal)
# T1 construct: gene RPS6KA1
# [12] = tested on: T2, RSK2(Kin.Dom.2-C-terminal)
# T2 construct: gene RPS6KA3
# [13] = tested on: T3, RSK4(Kin.Dom.1-N-terminal)
# T3 construct: gene RPS6KA6
# [14] = tested on: SRPK1
# 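Further: kd values determined as follow-up on hits from a single-replicate KINOMEscan panel screen.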
smiles,measurement,setting,value
O=C(Nc1n[nH]c2cc(-c3ccsc3)ccc12)C1CC1 [SB-732932],Kd,[1],> 10000 nM
CN1c2ccc(-c3ccc(C(N)=O)cc3)cc2-c2[nH]ncc2S1(=O)=O,Kd,[2],> 10000 nM
CC[C@@H]1CO[C@H](C(=O)Nc2ccccc2)CN1c1cc(-c2ccc3c(N)n[nH]c3c2)nc(NC)n1 [GSK2376236],Kd,[3],130 nM
CNc1nc(-c2ccc3c(N)n[nH]c3c2)cc(N2C[C@@H](C(=O)Nc3ccccc3)CC[C@H]2C)n1 [GSK2298859],Kd,[3],65 nM
Cc1ccc(NC(=O)Nc2ccc(Cl)cc2)cc1-c1ccc(C(=O)Nc2ccncc2)cc1 [GSK1398472],Kd,[4],350 nM
Cc1ccc(NC(=O)Nc2ccc(Cl)c(C(F)(F)F)c2)cc1-c1ccc(C(=O)Nc2ccncc2)cc1 [GSK1398470],Kd,[4],340 nM
Fc1ccc(-c2nn3cccc(F)c3c2-c2ccncc2)cc1 [GW475620],Kd,[5],> 10000 nM
CNCc1ccc2nc(NC(=O)c3ccc(C(C)(C)C)cc3)cn2c1,Kd,[6],> 10000 nM
Nc1cccc(-c2ccc3c(N)n[nH]c3c2)n1 [GSK2192730],Kd,[7],490 nM
CC(C)c1cc(-c2ccc3c(N)n[nH]c3c2)nc(N)n1 [GSK2250882],Kd,[7],440 nM
Nc1ncnc2occ(-c3ccc4c(c3)CCN4C(=O)Cc3cc(F)ccc3F)c12 [GSK2645446],Kd,[8],410 nM
c1ccc(-c2ccnc3[nH]ccc23)cc1 [SB-693578],Kd,[9],530 nM
Cc1nccc(-c2c(-c3ccc(F)cc3)ncn2CCCN2CCOCC2)n1.Cl [SB-282975],Kd,[10],> 10000 nM
O=C1NC(=O)C(c2ccc(Cl)cc2)=C1Nc1cccc(Cl)c1 [SB-317651],Kd,[10],> 10000 nM
Cn1cnc2c(N)ncnc21 [SKF-97623],Kd,[11],> 10000 nM
NS(=O)(=O)c1cccc(N/C=C2\C(=O)Nc3ccc(S(=O)(=O)Cc4c(Cl)cccc4Cl)cc32)c1 [GSK398099],Kd,[11],> 10000 nM
COc1ccc(Nc2nccc(N3CCC(NC(=O)C(C)c4ccc(Cl)cc4)CC3)n2)cc1 (stereo not shown) [GSK1379812],Kd,[12],> 10000 nM
O=C(Nc1n[nH]c2nc(-c3cccs3)c(Br)cc12)C1CC1 [SB-735297],Kd,[13],3800 nM
Cn1cncc1C(=O)NC1CCN(c2ccnc(Nc3ccc(F)cc3)n2)C1 (stereo not shown) [GSK1379717],Kd,[14],> 10000 nM
